Reference: PubChem BioAssay AID463173 (ICCB-Longwood Screening Facility, Harvard Medical School, 2010)
About 4,300 (8.3%) of roughly 52,000 compounds were called active. What follows is part of a selection rich in actives, with near analogues and random picks from the rest. Unmarked numbers belong to inactive results. Rule as the data show it: active = survival mostly below about 52% (no sharp cut-off); inactive = mostly above about 56%.

Each compound was assayed on DeltatarO mutant (assay: growth inhibition of S. aureus wild type versus tarO mutant, primary screen, teichoic acid synthesis inhibitors, RN4220, OD600 (AID 463173)). Conditions: OD600, 18 h, stronger effect = lower value, screened at 18.75 µg/mL (by protocol).

Compared with `Cc1ccc(Cn2nc(C)c(NC(=O)c3cc(-c4ccc(F)cc4)on3)c2C)cc1`, `COc1ccc(-c2cc(C(=O)Nc3c(C)nn(Cc4ccc(F)cc4)c3C)no2)cc1OC` is lower in survival: 61% for the first, 59% for the second.

First: CCc1cc(C(=O)Nc2c(C)nn(Cc3ccccc3Cl)c2C)no1
Second: Cc1cc(C(=O)Nc2c(C)nn(Cc3ccc(F)cc3)c2C)no1
The survival of the first is lower: 69% for the first, 156% for the second.

First: COc1ccc(-c2cc(C(=O)Nc3c(C)nn(Cc4ccc(C)cc4)c3C)no2)cc1OC
Second: COc1ccc(-c2cc(C(=O)Nc3c(C)nn(Cc4ccccc4C)c3C)no2)cc1
The survival of the first is higher: 60% for the first, 51% for the second.

Going from `COc1cc(NC(=O)Cn2ncc3c([nH]c4ccc(C)cc43)c2=O)cc(OC)c1OC` to `COc1ccc(OC)c(NC(=O)c2cc(C3CC3)nc3c2c(C)nn3-c2ccc(C)cc2)c1`, the survival falls from 86% to 64%.

`Cn1c(N2CCN(S(=O)(=O)c3ccc(Cl)cc3)CC2)nc2ccccc21` and `CCOC(=O)C1CCN(c2nc(-c3ccc(Br)cc3)nc3ccccc23)CC1` are the same in survival: 83% for the first, 83% for the second.

First: COc1ccc(NC(=O)CCc2c(C)nn(-c3ccc(N4CCCCC4)nn3)c2C)cc1Cl
Second: COc1cccc(NC(=O)Cn2cnc3c(nc4n3CCCCC4)c2=O)c1
The survival of the first is higher: 87% for the first, 76% for the second.

Compared with `Cc1sc2nc(CN3CCN(C(=O)c4ccco4)CC3)n(C(=O)c3ccco3)c(=O)c2c1C`, `Cc1ccc(C)c(CN2C(=O)c3ccccc3S(=O)(=O)c3ccc(C(=O)N4CCN(Cc5ccccc5)CC4)cc32)c1` is lower in survival: 86% for the first, 59% for the second.

Going from `CCOC(=O)c1c(S(=O)(=O)N2CCCC(C(=O)Nc3cc(C)ccc3OC)C2)c(C)n(C)c1C` (stereo unspecified) to `CCC(=O)N1CCc2cc(S(=O)(=O)Nc3cc(C)ccc3OC)ccc21`, the survival rises from 75% to 84%.

Compared with `O=C(Oc1ccccc1-c1nc(-c2ccccc2)no1)c1ccccc1`, `COc1cccc(C(=O)CC2(O)C(=O)N(Cc3ccccc3)c3ccccc32)c1` (stereo unspecified) is higher in survival: 85% for the first, 175% for the second.

Going from `O=C(/C=C/c1ccco1)OCCN1CCOCC1` to `O=C(/C=C/c1ccco1)ON1C(=O)c2ccccc2C1=O`, the survival rises from 69% to 91%.

Going from `O=C1c2ccccc2C(=O)N1COc1cccc2cccnc12` to `O=c1c2cnn(-c3ccc(F)cc3)c2ncn1Cc1ccccc1Cl`, the survival rises from 97% to 100%.

Going from `Cc1ccc(C(c2nnnn2Cc2ccccc2)N2CCC(C)CC2)cc1` (stereo unspecified) to `Cc1ccc(CN2C(=O)C(O)(CC(=O)c3ccc(C)cc3)c3ccccc32)cc1` (stereo unspecified), the survival falls from 70% to 65%.

First: CCCC1(C(=O)OC)NC(c2ccc(OC)c(OC)c2)C2C(=O)N(c3ccc4c(c3)OCO4)C(=O)C21 (stereo unspecified)
Second: CCCN1C(=O)C(O)(CC(=O)c2ccc(OC)c(OC)c2)c2ccccc21 (stereo unspecified)
The survival of the first is lower: 84% for the first, 146% for the second.

Going from `COc1cccc(NC(=O)Cn2cc(C(=O)c3ccc(F)cc3)c(=O)c3cc(OC)ccc32)c1` to `COc1ccc(C(=O)CC2(O)C(=O)N(Cc3ccccc3)c3ccc(Br)cc32)cc1` (stereo unspecified), the survival falls from 92% to 50%.

Compared with `Nc1nnc2c(n1)[nH]c1ccccc12`, `Cn1nnc2c(N3CCN(c4ccccc4)CC3)ncnc21` is lower in survival: 81% for the first, 74% for the second.

Going from `O=C(CSc1nnc(COc2ccc(F)cc2)o1)N1c2ccccc2CCc2ccccc21` to `Cc1ccccc1CN1C(=O)C(O)(CC(=O)c2cccc(Br)c2)c2ccccc21` (stereo unspecified), the survival rises from 65% to 71%.

Compared with `CCOC(=O)C1CCN(c2cc(C)c(C#N)c3nc4ccccc4n23)CC1`, `CCOC(=O)C1CCCN(c2ncnc3c2nnn3C)C1` (stereo unspecified) is higher in survival: 100% for the first, 117% for the second.

Compared with `CC1CCN(c2ncnc3c2nnn3C)CC1`, `Cn1nnc2c(N3CCN(c4ccc(F)cc4)CC3)ncnc21` is higher in survival: 92% for the first, 99% for the second.

First: Cc1cc(NS(=O)(=O)c2ccc(NC(=O)COc3ccc(Cl)cc3)cc2)nc(C)n1
Second: Cc1ccnc(NS(=O)(=O)c2ccc(NC(=O)c3cc(=O)c4ccc(C)c(C)c4o3)cc2)n1
The survival of the first is lower: 54% for the first, 78% for the second.

Going from `Cc1ccc2[nH]c(=O)c(CN(CC3COCCO3)C(=O)Nc3ccccc3F)cc2c1` (stereo unspecified) to `Cc1ccc2occ(CC(=O)N(Cc3ccc(Cl)cc3)C3CCS(=O)(=O)C3)c2c1` (stereo unspecified), the survival falls from 96% to 64%.

First: CCCC12CCC(C(=O)O)(CC1)CC2
Second: CCN(CC)c1ccc(NC(=O)CCS(=O)(=O)c2cc3c(cc2Cl)NC(=O)CO3)c(C)c1
The survival of the first is lower: 83% for the first, 86% for the second.

Going from `Cc1cc(C(=O)NCc2ccccc2Cl)c2c(C)nn(-c3cccc(F)c3)c2n1` to `O=C(CSc1nccn1Cc1ccccc1)NCc1ccccc1Cl`, the survival rises from 68% to 92%.

First: Cc1cc(C)cc(NC(=O)c2cc(S(=O)(=O)N3CCc4ccccc43)cn2C)c1
Second: O=C(Nc1ccc(S(=O)(=O)Nc2ncccn2)cc1)c1ccccc1Cl
The survival of the first is lower: 63% for the first, 81% for the second.

Going from `CC(C)OC(=O)CSc1n[nH]c(-c2cccnc2)n1` to `CCc1cccc(NC(=O)c2cc(-c3ccccc3)n[nH]2)c1`, the survival falls from 108% to 90%.

Going from `COc1ccc(NC(=O)Nc2nnc(C)s2)cc1` to `CCc1ccc(C(=O)CC2(O)C(=O)N(Cc3ccc(C)cc3)c3ccccc32)cc1` (stereo unspecified), the survival falls from 91% to 57%.

First: CCc1cccc(N2C(=O)CSC23C(=O)Nc2ccccc23)c1 (stereo unspecified)
Second: O=C(CC1(O)C(=O)N(Cc2ccccc2)c2ccc(Br)cc21)c1ccccc1 (stereo unspecified)
The survival of the first is lower: 85% for the first, 99% for the second.

In the case of `COc1ccccc1-c1cc(C(=O)Nc2c(C)nn(Cc3ccc(Cl)cc3)c2C)no1`, the survival is reported as 29% (active).
With `COc1ccc(OC)c(-c2cc(C(=O)Nc3c(C)nn(Cc4ccc(C)cc4)c3C)no2)c1` the survival was 34% (active).
With `COc1cccc(-c2cc(C(=O)Nc3c(C)nn(Cc4ccccc4Cl)c3C)no2)c1` the survival was 34% (active).
With `O=C(Oc1cccc2cccnc12)c1ccccc1` the survival was 2% (active).
With `O=C(/C=C\c1ccco1)Oc1cccc2cccnc12` the survival was 2% (active).
In the case of `COc1ccc(N2CCN(c3ncnc4c3nnn4C)CC2)cc1`, the survival is reported as 0% (active).
With `CCOC(=O)C1CCN(c2nc3ccccc3nc2Cl)CC1` the survival was -24% (active).
In the case of `CCOC(=O)C1CCN(c2ncnc3c2nnn3C)CC1`, the survival is reported as 37% (active).
For `Clc1ccccc1Cn1cccc1C1=NC(Cc2ccccc2)CO1` (stereo unspecified), the survival was 40% (active).
For `CCc1ccc2c(c1)C1(NN=C(c3ccccc3)S1)C(=O)N2` (stereo unspecified), the survival was 0% (active).
For `Cc1ccc(C(=O)CC2(O)C(=O)N(Cc3ccccc3)c3ccccc32)c(C)c1` (stereo unspecified), the survival was 41% (active).
`CCCCN1C(=O)C(O)(CC(=O)c2ccc(C)cc2C)c2cc(Br)ccc21` (stereo unspecified) was tested, and the survival was 11% (active).
In the case of `CCCCN1C(=O)C(O)(CC(=O)c2ccc(CC)cc2)c2cc(Br)ccc21` (stereo unspecified), the survival is reported as 32% (active).
In the case of `COc1ccc(C(=O)CC2(O)C(=O)N(Cc3cccc(C(F)(F)F)c3)c3ccccc32)cc1` (stereo unspecified), the survival is reported as 33% (active).
